{"source": "PubChem BioAssay AID2783", "about": "(National Center for Advancing Translational Sciences (NCATS), 2010)", "biological_target": "Menin (Homo sapiens) (UniProt O00255)", "sequence (O00255 whole entry, looked up)": "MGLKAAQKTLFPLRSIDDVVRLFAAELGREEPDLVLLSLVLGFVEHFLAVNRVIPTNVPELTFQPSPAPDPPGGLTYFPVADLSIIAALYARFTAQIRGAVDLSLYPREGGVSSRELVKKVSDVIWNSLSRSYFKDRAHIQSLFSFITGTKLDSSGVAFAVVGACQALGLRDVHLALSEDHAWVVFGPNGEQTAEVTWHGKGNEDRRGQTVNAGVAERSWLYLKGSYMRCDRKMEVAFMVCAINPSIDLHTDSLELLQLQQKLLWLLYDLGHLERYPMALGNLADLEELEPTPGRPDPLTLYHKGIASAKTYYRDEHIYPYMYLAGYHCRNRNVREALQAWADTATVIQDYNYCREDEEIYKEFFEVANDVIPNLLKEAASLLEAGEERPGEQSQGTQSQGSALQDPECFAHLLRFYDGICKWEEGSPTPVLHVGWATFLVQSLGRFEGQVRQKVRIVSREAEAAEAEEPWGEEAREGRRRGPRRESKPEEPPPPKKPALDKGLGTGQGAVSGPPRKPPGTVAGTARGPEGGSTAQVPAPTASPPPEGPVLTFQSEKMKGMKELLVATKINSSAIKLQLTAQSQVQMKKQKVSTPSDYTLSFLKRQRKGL", "experiment": "Confirmation of Inhibitors Targeting the Menin-MLL Interaction in MLL Related Leukemias: Competition With Fluorescein Labeled MLL-derived Peptide", "note": "Results filed as inconclusive are left out. Active and inactive are the calls of the source. Calls follow the shape of the dose curve; as a rule, active = well fitted inhibition curve with a large enough effect in the polarisation, with a control signal flat (not every such curve was filed as active); inconclusive = small, poorly fitted or top-dose-only effect, or effect the other way, or a change in a side signal; inactive = no such curve, though single readings can be large or run the other way; the % refers to the polarisation.", "data": [{"compound": "Cc1ccc(C2=NN(C(=O)c3ccccc3F)C(c3ccccc3F)C2)cc1", "note": "(stereo not drawn)", "values": [{"measurement": "outcome", "result": "inactive"}]}, {"compound": "NC(=O)c1cc2ccccc2o/c1=N/NC(=O)c1cccc(F)c1", "values": [{"measurement": "outcome", "result": "inactive"}]}, {"compound": "NC(=O)C1CCN(C2=C(Cl)C(=O)c3ccccc3C2=O)CC1", "values": [{"measurement": "outcome", "result": "inactive"}]}, {"compound": "Clc1ccc(-c2nnc(-c3ccccc3)nc2-c2c[nH]c3ccccc23)cc1", "values": [{"measurement": "outcome", "result": "inactive"}]}, {"compound": "O=C(/C=C/c1ccccc1)Nc1nnc(SCC(=O)c2ccc3ccccc3c2)s1", "values": [{"measurement": "outcome", "result": "inactive"}]}, {"compound": "O=C(O)c1ccccc1NS(=O)(=O)c1cccc(-n2sc3ccccc3c2=O)c1", "values": [{"measurement": "outcome", "result": "inactive"}]}, {"compound": "O=C(Nc1nnc(-c2ccccc2SCc2ccccc2)s1)Nc1ccccc1F", "values": [{"measurement": "outcome", "result": "inactive"}]}, {"compound": "O=C(Nc1ccc2c(c1)OCO2)c1ccccc1", "values": [{"measurement": "outcome", "result": "inactive"}]}, {"compound": "O=[N+]([O-])c1ccc(S(=O)(=O)c2ccccc2)nc1", "values": [{"measurement": "outcome", "result": "inactive"}]}, {"compound": "O=C1C(Cl)=C(NCCN2CCOCC2)C(=O)c2ncccc21", "values": [{"measurement": "outcome", "result": "inactive"}]}, {"compound": "NC(=O)c1ccc(NC(=O)c2cncn2-c2ccccc2)cc1", "values": [{"measurement": "outcome", "result": "inactive"}]}, {"compound": "COc1ccc(CN2CCN(C(C)C(=O)N(C)Cc3cccc(F)c3)CC2)cc1OC", "note": "(stereo not drawn)", "values": [{"measurement": "outcome", "result": "inactive"}]}, {"compound": "COc1ccc(-c2csc(NC(=O)c3cc(-c4cccs4)nc4ccccc34)n2)c(OC)c1", "values": [{"measurement": "outcome", "result": "inactive"}]}, {"compound": "Cn1c(=O)n(C)c2cc3[nH]cnc3cc21", "values": [{"measurement": "outcome", "result": "inactive"}]}, {"compound": "CN1CCN(CC(=O)Nc2ccc(S(=O)(=O)N(C)C)cc2)CC1", "values": [{"measurement": "outcome", "result": "inactive"}]}, {"compound": "Oc1ccc(Nc2ncnc3c2oc2ccccc23)cc1", "values": [{"measurement": "outcome", "result": "inactive"}]}, {"compound": "CN1CCN(CC(=O)c2ccccc2F)CC1", "values": [{"measurement": "outcome", "result": "inactive"}]}, {"compound": "Cc1cccc(Nc2nnc(SCC(=O)NC(=O)Nc3ccc4c(c3)OCCO4)s2)c1", "values": [{"measurement": "outcome", "result": "inactive"}]}, {"compound": "COC1=C(Nc2ccccc2)C(=O)c2ccccc2C1=O", "values": [{"measurement": "outcome", "result": "inactive"}]}, {"compound": "O=C(Nc1cc(Br)ccc1O)c1cc(-c2ccccc2)on1", "values": [{"measurement": "outcome", "result": "inactive"}]}, {"compound": "CCOc1ccccc1N(CC(=O)Nc1ccccc1C(=O)N1CCCC1)S(C)(=O)=O", "values": [{"measurement": "outcome", "result": "inactive"}]}, {"compound": "Fc1ccccc1C1c2cccn2CCN1C(=S)Nc1ccc(Br)cc1", "note": "(stereo not drawn)", "values": [{"measurement": "outcome", "result": "inactive"}]}, {"compound": "CCC(=O)NC(=S)Nc1ccc(NC(=S)NC(=O)c2ccc(C)cc2)cc1", "values": [{"measurement": "outcome", "result": "inactive"}]}, {"compound": "CCc1oc2ccccc2c1C(=O)c1cc(Br)c(O)c(Br)c1", "values": [{"measurement": "outcome", "result": "inactive"}]}, {"compound": "COCCn1c(C)c(C)c2c(NCCc3ccccc3)ncnc21", "values": [{"measurement": "outcome", "result": "inactive"}]}, {"compound": "O=c1cc(O)c2ccccc2n1Cc1ccccc1F", "values": [{"measurement": "outcome", "result": "inactive"}]}, {"compound": "CCc1ccccc1NC(=O)COc1cccc(-n2cnnn2)c1", "values": [{"measurement": "outcome", "result": "inactive"}]}, {"compound": "O=C(CSc1nnc(-c2c[nH]c3ccccc23)o1)c1ccc(-c2ccccc2)cc1", "values": [{"measurement": "outcome", "result": "inactive"}]}, {"compound": "Cc1ccc(C#CC(C)(O)C(C)(C)C)cn1", "note": "(stereo not drawn)", "values": [{"measurement": "outcome", "result": "inactive"}]}, {"compound": "O=C(Cn1c(=O)c2c3c(sc2n(Cc2ccccc2)c1=O)CCCC3)NCCO", "values": [{"measurement": "outcome", "result": "inactive"}]}, {"compound": "CC(=O)Nc1ccc(-c2cc(-c3ccc(NC(C)=O)cc3)nc(-c3ccc(NC(C)=O)cc3)n2)cc1", "values": [{"measurement": "outcome", "result": "inactive"}]}, {"compound": "CC(=O)N1c2ccccc2C2(O)N=C(C)SC12", "note": "(stereo not drawn)", "values": [{"measurement": "outcome", "result": "inactive"}]}, {"compound": "O=S(=O)(NCCc1c[nH]c2ccccc12)c1ccccc1", "values": [{"measurement": "outcome", "result": "inactive"}]}]}
